Measured values: PubChem BioAssay (NCATS)
Inconclusive results are not listed. A call without a number means that no potency is given here. The source made the active and inactive calls. Calls follow the shape of the dose curve; as a rule, active = well fitted inhibition curve with a large enough effect; inconclusive = small, poorly fitted or top-dose-only effect; inactive = flat fitted curve, though single readings scatter.

biological target: Phospholipid hydroperoxide glutathione peroxidase GPX4 (Homo sapiens) (UniProt P36969); test: Primary qHTS Assay for Inhibitors of Recombinant Selenoprotein Glutathione Peroxidase 4 (GPX4) (AID 1845192); conditions: recombinant GPX4, GR-coupled NADPH fluorescence, 15 min; series mostly up to 50 µM; also: nearly all actives have a fitted effect of over 65% in size
Sequence (P36969 whole entry, looked up): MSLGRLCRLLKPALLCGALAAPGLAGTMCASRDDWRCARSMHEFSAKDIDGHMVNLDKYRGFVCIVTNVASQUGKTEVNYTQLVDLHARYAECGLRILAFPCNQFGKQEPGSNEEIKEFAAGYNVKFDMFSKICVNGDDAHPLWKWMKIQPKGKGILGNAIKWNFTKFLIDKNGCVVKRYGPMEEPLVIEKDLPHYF
How it was run: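 GR-coupled readout: 100 nM GR, 1 mM GSH, 0.5 mM NADPH; NADPH fluorescence (ex 340/em 450 nm) read at t=0 and after 15 min RT. GPX4 200 nM, preincubated 30 min with compound; substrate 0.5 mM CHP.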

| Compound | Potency | outcome |
| --- | --- | --- |
| O=[N+]([O-])c1cccc2[nH]c(CNc3nc(N4CCOCC4)nc4c3ncn4-c3ccsc3)nc12 | inactive |  |
| Cc1c(F)cc(C(=O)NC2CC2)cc1-c1c(F)cn2c(C(C)(C)C)nnc2c1F | inactive |  |
| C(#Cc1nc2ncccc2nc1OCCN1CCCC1)c1ccccc1 | inactive |  |
| OC[C@@]1(O)CO[C@@H](OC[C@H]2O[C@@H](Oc3c[nH]c4ccccc34)[C@H](O)[C@@H](O)[C@@H]2O)[C@@H]1O | inactive |  |
| OC[C@H]1O[C@@H](OCCc2ccccc2)[C@H](O[C@@H]2OC[C@](O)(CO)[C@H]2O)[C@@H](O)[C@@H]1O | inactive |  |
| COc1ccc(-n2[nH]c(=O)c3[nH]c4cc(Cl)ccc4c(=O)c3c2=O)c(C)c1 | inactive |  |
| CCn1cc(NC(=S)Nc2cc(Cl)ccc2OC)c(C(N)=O)n1 | inactive |  |
| C=C(C(=O)O)C1CCC2(C)CCC(O)C(C)(O)C2C1 (stereo not given) | inactive |  |
| COc1cc(-c2ncn(/C=C\C(=O)OC(C)C)n2)cc(C(F)(F)F)c1 | inactive |  |
| COCCOc1cnc2ccn([C@H](C)c3nnc4c(F)cc(-c5cnn(C)c5)cn34)c(=O)c2c1 | inactive |  |
| CC1=CC(=O)C(=C(C)C)CC2C1CCC2(C)O (stereo not given) | inactive |  |
| O=C1CCC=CC1(O)C(=O)OCc1ccccc1O[C@@H]1O[C@H](CO)[C@@H](O)[C@H](O)[C@H]1O (stereo not given in full) | inactive |  |
| O=C(O)c1ccc(OC2OC(CO)C(O)C(O)C2O)cc1 (stereo not given) | inactive |  |
| C[C@@H]1O[C@@H](O[C@H]2[C@H](O)[C@@H](O[C@@H]3O[C@H](CO)[C@@H](O)[C@H](O[C@@H]4O[C@H](CO)[C@@H](O)[C@H](O)[C@H]4O)[C@H]3O)[C@H](O[C@H]3CC[C@@]4(C)C(=CC[C@@H]5C4CC[C@@]4(C)C5C[C@@H]5OC6(CC[C@@](C)(CO[C@@H]7O[C@H](CO)[C@@H](O)[C@H](O)[C@H]7O)O6)[C@@H](C)[C@@H]54)C3)O[C@@H]2CO)[C@H](O)[C@H](O)[C@H]1OC1OC(CO)C(O)C(O)C1O (stereo not given in full) |  | inactive [at 9.73 µM] |
| C/C=C/c1ccc2c(c1)[C@@H](C)[C@H](c1ccc(O)cc1)O2 | inactive |  |
| CC1=C(COC2OC(CO)C(O)C(O)C2O)C(C(CO)C(=O)O)CC1 (stereo not given) | inactive |  |
| Cc1ccc(S(=O)(=O)Nc2ccccc2N2CCCCC2)s1 | inactive |  |
| O=C(CN1C(=O)C2(CCCC2)NCC1c1cc(F)cc(F)c1)Nc1ccc2c(c1)CC1(C2)C(=O)Nc2ncccc21 (stereo not given) | inactive |  |

| Compound | Potency | outcome |
| --- | --- | --- |
| COc1cc(C)c(C(=O)Oc2cc(C)c(C(=O)Oc3cc(C)c(C(=O)NC(C)C(=O)O)c(O)c3)c(O[C@@H]3O[C@H](CO)[C@@H](O)[C@H](O)[C@H]3OC(C)=O)c2)c(OC)c1 (stereo not given in full) | inactive |  |
| CC(C)[N+]1(C)C2CCC1CC(OC(=O)C(CO)c1ccccc1)C2 (stereo not given) | inactive |  |
| CC1=CC(=O)CC(C)(C)C1CCC(C)O[C@@H]1O[C@H](CO[C@@H]2OC[C@@H](O)[C@H](O)[C@H]2O)[C@@H](O)[C@H](O)[C@H]1O (stereo not given in full) | inactive |  |
| C=CC1(C)C=C2C(=O)OC(=O)C3=C(CCCC3(C)C)C2(O)CC1 (stereo not given) | inactive |  |
| CN1CCN(c2ccc(C(=O)Nc3n[nH]c4ccc(Cc5cc(F)cc(F)c5)cc34)c(NC3CCOCC3)c2)CC1 | inactive |  |
| COC1C(=O)CCC2(CO2)C1(O)C1(C)OC1CC=C(C)C (stereo not given) | inactive |  |
| CCOCCn1nc(CC)c2nc(N3CCC(C(=O)O)CC3)nc(Nc3cc(C)ccn3)c21 | inactive |  |
| CC[C@@H](N)CNc1ccnc(-c2cc(-c3cnn(C)c3)ccc2O)n1 | inactive |  |
| CC1CCCCN1S(=O)(=O)c1ccc(N2CCCC2=O)cc1 (stereo not given) | inactive |  |
| Cc1cc(C(N)=O)ccc1-n1c(CCC(=O)O)ccc1-c1ccc(-n2ccnc2)cc1 | inactive |  |
| O=C(O[C@H]1[C@@H]2C=CO[C@@H](O[C@@H]3O[C@H](CO)[C@@H](O)[C@H](O)[C@H]3O)[C@@H]2[C@@]2(CO)O[C@@H]12)c1ccccc1 | inactive |  |
| CC(C)(C)NCCCNC(=O)c1cccc(Br)c1 | inactive |  |
| C/C=C/c1ccc(O[C@@H]2O[C@H](CO)[C@@H](O)[C@H](O)[C@H]2O)c(OC)c1 | inactive |  |
| C[C@@H]1C[C@H]2O[C@@H]2/C=C\C=C\C(=O)Cc2c(Cl)c(O)cc(O)c2C(=O)O1 | inactive |  |
| Nc1nc(-n2cc(C(=O)O)c(=O)c3cc(F)c(N4CC(O)C4)c(Cl)c32)c(F)cc1F | inactive |  |
| Cc1cccc(/C=N/Nc2cc(N3CCOCC3)n3nc(-c4ccncc4)cc3n2)c1 | inactive |  |
| CCCN1CCN(c2ccc(C(=O)NC3(C(=O)NCC#N)CCCCC3)cc2)CC1 | inactive |  |
